Hits are enriched below; roughly 19% of the tested compounds scored in any of these assays.
HepG2 tox: kills HepG2 cells in TGF-b inhibitor counter-screen | HepG2 CAGA-GFP viability, ATP luminescence, 18 h | Potency, µM (titrated, usually from 46.1 µM), for the others: top-dose activity change, negative = cytotoxicity, hits mostly cytotoxic | 410,000 compounds, 0.76% hits; note: potency is the fitted concentration of half-maximal effect
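CellTiter-Glo luminescence gave cytotoxicity after 18 hours at 37 degrees C. The cells were HepG2 CAGA-GFP in 1% FBS DMEM, stimulated with 500 pg/mL TGF-beta after compound addition. %Activity was normalised to no-cell wells (complete cell-killing) and DMSO (no toxicity), and curves were fitted and classified.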
IL1B secr inh: inhibitors of inflammasome signaling (IL-1 beta secretion); THP-1 LPS/ATP IL-1B secretion, AlphaLISA, 16 h; hits give low values; 360,000 compounds, 4.7% hits; AID 743279; activity change, % at 57.5 µM; in the data active = activity change below about -50%; inconclusive = mostly about -30% to -49%; note: % is set by controls: 0 for no effect and ±100 for the full control effect
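THP-1 cells pretreated 1 hr with compounds (up to 57.5 uM final), then stimulated with LPS (250 ng/mL final) plus ATP (1.25 mM final); secreted IL-1B measured by AlphaLISA after 16 hr, decreased signal indicating inhibition.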
TGFb SMAD3 inh: TGF-b pathway inhibition | HepG2 CAGA-GFP TGF-b/SMAD3 reporter, GFP fluorescence, 18 h; TGF-beta stimulated, 500 pg/mL final | Potency, µM (titrated, usually from 46.1 µM), without a hit: top-dose activity, negative = inhibition, actives largely listed as inhibitors | 410,000 compounds, 1.2% hits; note: potency is the fitted concentration of half-maximal effect; % is set by controls: 0 for no effect and ±100 for the full control effect; nearly all actives have a fitted effect of over 65% in size
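TGF-beta reporter screen: HEPG2 CAGA-GFP, 1% FBS, 500 pg/mL TGF-beta final, 18 h; per-cell GFP summed per well; curves fitted and categorized by class.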
TDP1 block: inhibitors of human tyrosyl-DNA phosphodiesterase TDP1; recombinant TDP1, AlphaScreen DNA substrate cleavage; 350,000 compounds, 0.28% hits; AID 485290; Potency, µM (highest dose often 130 µM), for inactives: at the top dose activity change, negative = inhibition, hits mostly inhibitors; Q9NUW8; note: potency is the fitted concentration of half-maximal effect; % is set by controls: 0 for no effect and ±100 for the full control effect; nearly all actives have a fitted effect of over 40% in size
Target sequence (Q9NUW8 whole entry, looked up): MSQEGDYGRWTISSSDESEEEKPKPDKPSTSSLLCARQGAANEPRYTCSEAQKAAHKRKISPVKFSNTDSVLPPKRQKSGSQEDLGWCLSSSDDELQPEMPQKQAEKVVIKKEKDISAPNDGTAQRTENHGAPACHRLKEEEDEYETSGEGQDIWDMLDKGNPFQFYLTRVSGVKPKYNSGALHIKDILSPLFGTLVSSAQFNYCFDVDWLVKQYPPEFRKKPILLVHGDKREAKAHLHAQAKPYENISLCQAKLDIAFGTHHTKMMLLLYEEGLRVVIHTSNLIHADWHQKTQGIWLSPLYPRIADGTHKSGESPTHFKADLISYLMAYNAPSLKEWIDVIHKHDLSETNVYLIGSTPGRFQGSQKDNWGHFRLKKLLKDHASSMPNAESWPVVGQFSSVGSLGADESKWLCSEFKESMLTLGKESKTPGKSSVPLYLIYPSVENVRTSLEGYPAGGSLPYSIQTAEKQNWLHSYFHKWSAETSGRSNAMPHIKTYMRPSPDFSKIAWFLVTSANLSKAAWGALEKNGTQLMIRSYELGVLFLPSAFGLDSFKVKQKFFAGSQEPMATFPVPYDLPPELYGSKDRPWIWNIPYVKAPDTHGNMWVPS
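Tdp1 1 nM final; 15 min RT w/ cpd; substrate 15 nM, 5 min; beads 10 ug/ml, 10 min; AlphaScreen read. Neg ctrl: no enzyme.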
TDP1 cell noCPT: qHTS for Inhibitors of human tyrosyl-DNA phosphodiesterase 1 (TDP1): qHTS in cells in absence of CPT | 420,000 compounds, 15% hits | Potency, µM (doses to about 46.2 µM), for inactives: at the highest dose activity change, negative = growth inhibition, actives largely listed as inhibitors | DT40 Tdp1-/- hTDP1 cells, no CPT, ATP luminescence, 48 h; note: potency is the fitted concentration of half-maximal effect; % is set by controls: 0 for no effect and ±100 for the full control effect; nearly all actives have a fitted effect of over 55% in size
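No-CPT arm: Tdp1-/-;hTDP1 DT40 cells (400/well) plus compounds, incubated ≥48 hr at 37 °C. Readout CellTiter-Glo luminescence.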
DT40 TDP1 CPT: DT40-hTDP1 cell growth loss with CPT | AID 686979 | chicken DT40 Tdp1-/-;hTDP1 cells + 20 nM CPT, ATP luminescence, 48 h | 420,000 compounds, 12% hits | Potency, µM (highest dose often 46.2 µM), inactives show at the highest dose activity change, negative = growth inhibition, most hits filed as inhibitors; note: potency is the fitted concentration of half-maximal effect; % is set by controls: 0 for no effect and ±100 for the full control effect; nearly all actives have a fitted effect of over 55% in size
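Chicken DT40 Tdp1-/- cells complemented with human TDP1, 400 cells/well, exposed to compounds plus 20 nM camptothecin for at least 48 h at 37 C; viability read as ATP content by CellTiter-Glo luminescence.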
* marks the source's active call; other numbers are inactive results; u = inconclusive; x = no result given; [ ] = dose if it differs, or a comment. Unless noted, calls come from the whole dose curve; as a rule, active = well fitted curve in the direction sought with a large enough effect; inconclusive = small, poorly fitted or top-dose-only effect, or another doubt; inactive = no such curve, though single readings can be large; an effect the other way counts as inactive or inconclusive.

SMILES	HepG2 tox	IL1B secr inh	TGFb SMAD3 inh	TDP1 block	TDP1 cell noCPT	DT40 TDP1 CPT
Cc1ccnc2ccc(F)cc12	10%	x	1%	x	-2%	1%
Cc1ccc(C(=O)N2CCc3cc(CNC(=O)COc4ccccc4)ccc32)cc1	-19%	x	u	3%	12µM*	13µM*
COc1cccc(OC)c1NC(=O)CN(C)S(=O)(=O)c1ccc2c(c1)OCCO2	-5%	-16	5%	8%	-20%	6%
CCCCN1CC(=O)N2[C@H]3c4ccc(OC)cc4OC[C@@H]3[C@H](c3ccccc3)[C@]2(C)C1=O	-19%	-5	7%	2%	23µM*	u
COc1ccccc1OCC(=O)c1[nH]c(C)c(C(C)=O)c1C	-28%	-10	0%	-1%	12µM*	15µM*
NC(=O)c1cccc2c1-c1ccccc1/C2=N/NC(N)=S	-14%	-5	-27%	x	u	15%
O=C1c2ccccc2S(=O)(=O)c2cc(N3CCOCC3)ccc21	-35%	u	-24%	x	21µM*	12µM*
COc1cc(CCC(=O)NCc2ccc3c(c2)CCN3C(=O)c2cccc(C)c2)cc(OC)c1OC	-2%	x	-3%	0%	u	-18%
COc1ccc(-c2nc3cnc(Nc4ccccc4)nc3n(CCC#N)c2=O)cc1	x	x	x	x	2%	1%
O=C(O)c1ccc(Nc2ncnc3scc(-c4ccccc4)c23)cc1	-12%	13	2%	-4%	4.1µM*	2.6µM*
C=CCN(c1ccccc1)S(=O)(=O)c1cccc(C(=O)NCC(c2cccs2)N2CCOCC2)c1 (centres undefined)	-22%	0	0%	2%	7.3µM*	13µM*
O=S(=O)(Nc1nc2ccccc2nc1Cl)c1ccc(Cl)cc1	-43%	27	13µM*	2%	u	0%
Cc1cc(C(C)(C)C)ccc1OCCCCN1CCCC1	-29%	-11	-26%	-5%	u	u
Cc1cc2nc3c(=O)n(CCc4ccccc4)c(=O)[nH]c3nc2cc1N	-29%	u	83%	0%	21µM*	-22%
C[C@@H]1CN([C@H](C)CO)C(=O)CCCn2cc(nn2)CO[C@H]1CN(C)C(=O)C1CCCCC1	1%	-9	0%	x	7%	-4%
CCCCNC(=O)c1ccc2c(=O)n(-c3ccccc3)c(=O)[nH]c2c1	-3%	x	2%	9%	3%	-24%
COc1cc(SC#N)ccc1N=Cc1c(C)[nH]n(-c2ccc(C)cc2C)c1=O	-26%	-97*	4%	8%	15µM*	21µM*
O=C(CCS(=O)(=O)c1ccccc1)Nc1nc(-c2ccc(F)cc2)cs1	-52%	-77*	u	x	u	u
COc1ccccc1NC(=O)C(C)Sc1nc2ccccc2c(=O)n1CC1CCCO1 (centres undefined)	-24%	-1	18%	x	-24%	u
CC(C)Cn1c(SC(C)C(=O)Nc2ccc3c(c2)OCCO3)nc2ccccc2c1=O (centres undefined)	-28%	-14	-20%	0%	u	29µM*
Cc1ccccc1Cn1ccc(NC(=O)c2nn3cccnc3c2Cl)n1	14%	-11	-14%	0%	u	21µM*
CCCc1nc2scc(-c3ccccc3)c2c(=O)n1N	-18%	1	29%	0%	u	-29%
CCN(CC)c1ccc(C(=C2C=CC(=[N+](CC)Cc3cccc(S(=O)(=O)[O-])c3)C=C2)c2ccc(N(CC)Cc3cccc(S(=O)(=O)O)c3)cc2)cc1	x	x	x	26%	x	x
Cc1ccc2[nH]c3nc(NN)nnc3c2c1	-26%	20	0%	3%	u	23µM*
C=CC[C@@H](CC(=O)N[C@@H](CO)Cc1ccccc1)C(=O)N[C@@H](COC(=O)[C@@H](CC=C)Cc1ccc(F)cc1)Cc1c[nH]c2ccccc12	-28%	-51*	-29%	1%	21µM*	16µM*
SMILES	HepG2 tox	IL1B secr inh	TGFb SMAD3 inh	TDP1 block	TDP1 cell noCPT	DT40 TDP1 CPT
O=C(O)CCC/C=C\C[C@@H]1CO[C@H](C(F)(F)F)O[C@@H]1c1ccccc1O	x	x	x	4%	-4%	-2%
COc1ccc(OC)c2sc(N(CCN(C)C)C(=O)/C=C/c3cccs3)nc12	16µM*	-103*	u	7%	u	u
Cc1ccc(CNC(=O)CCCn2c(=O)c3ccccc3n(CC(=O)Nc3ccc(C)c(C)c3)c2=O)cc1	2%	x	0%	-2%	-19%	-14%
CC(NC(=O)/C(C#N)=C/c1ccc(N2CCOCC2)cc1)c1ccccc1 (centres undefined)	-22%	u	-1%	1%	9.2µM*	13µM*
COC(=O)c1ccc(NC(=O)CCNS(=O)(=O)c2cccc3nsnc23)cc1	-17%	x	u	6%	-2%	-6%
CCC1(c2ccccc2)ON(c2c(Br)cccc2Br)C1=O (centres undefined)	-102%	-97*	u	-8%	16µM*	18µM*
COc1ccc(-c2nc(CN3CCN(c4ccccc4OC)CC3)c(C)o2)cc1	-11%	-97*	-25%	2%	u	u
CCN(Cc1ccncc1)Cc1ccc2c(c1)CN(C(=O)c1ccccc1-n1cccn1)CCO2	x	x	x	x	-12%	9%

Compound activity (PubChem)
